Results filed as inconclusive are left out. A number with no mark means an inactive call. Activity calls are given as the source filed them. Calls come from the whole dose curve; as a rule, active = well fitted activation curve with a large enough effect; inconclusive = small, poorly fitted or top-dose-only effect; inactive = no such curve, though single readings can be large or run the other way.
Potency is the fitted concentration of half-maximal effect.

Sequence of Cellular tumor antigen p53 (Homo sapiens) (P04637 whole entry, looked up): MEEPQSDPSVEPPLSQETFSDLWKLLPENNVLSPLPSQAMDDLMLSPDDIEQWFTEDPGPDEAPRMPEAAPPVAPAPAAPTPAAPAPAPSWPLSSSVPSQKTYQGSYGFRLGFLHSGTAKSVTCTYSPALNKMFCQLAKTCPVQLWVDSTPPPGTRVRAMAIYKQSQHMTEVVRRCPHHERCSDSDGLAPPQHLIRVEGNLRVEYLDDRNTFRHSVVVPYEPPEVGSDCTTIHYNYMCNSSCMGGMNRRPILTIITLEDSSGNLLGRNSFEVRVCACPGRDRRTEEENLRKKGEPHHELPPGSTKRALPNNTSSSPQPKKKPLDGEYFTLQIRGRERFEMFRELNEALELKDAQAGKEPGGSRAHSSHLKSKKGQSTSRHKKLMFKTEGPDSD

The target in this assay is Cellular tumor antigen p53 (Homo sapiens) (UniProt P04637). As to the kind of experiment: Primary qHTS for small molecule compounds that upregulate eGFP-tagged delta133p53alpha (in N-terminal) cells. (AID 2060322).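 For activation: cells pre-induced with doxycycline then dosed without doxycycline; series mostly up to about 56 µM; 0% = DMSO vehicle and 100% = reference activator.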 Note: nearly all actives have a fitted effect of over 75% in size. The note with it: NCI-H358 eGFP-delta133p53alpha fluorescence, 24 h; activation: active compounds read high. In a few lines:
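NCI-H358 cells pre-induced 24 h with 10 ng/ml doxycycline for eGFP-delta133p53alpha, plated dox-free and exposed 24 h at 37C to titrated compounds. Fixed, Hoechst-stained; gated GFP peak intensity by laser scanning cytometry, normalized to DMSO (0%) and 57.5 uM 5-azacytidine (100%).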
Regarding `O=C(OCC1=CC(Cl)C(O)C(OC(=O)c2ccccc2)C1O)c1ccccc1` (stereo not given), the activation is -22.9%.

As to `COC(=O)[C@H]1[C@H]2C[C@@H]3c4[nH]c5cc(OC)ccc5c4CCN3C[C@H]2C[C@@H](OC(=O)/C=C/c2cc(OC)c(OC)c(OC)c2)[C@@H]1OC`, the Potency is 7.93 µM (active).

Turning to `CC(=O)O[C@H]1[C@H](Oc2ccccc2COC(=O)C2(O)C=CCCC2=O)O[C@H](CO)[C@@H](O)[C@@H]1O` (stereo not given in full), the activation was -9.92%.

`Cc1nc2ccc(Oc3ccc(F)cc3)cc2c(=O)n1C[C@H]1CCCN(C(C)C)C1`: the activation is -12.4%.

In the case of `CC1=CC(=O)CC(C)(C)[C@H]1/C=C/C(CO)O[C@@H]1O[C@H](CO)[C@@H](O)[C@H](O)[C@H]1O` (stereo not given in full), the activation was 9.16%.

As to `CCC(NC(=O)CC(NC(=O)C(CO)NC(=O)C(CC)NC(=O)c1ccc[nH]1)c1ccccc1)C(=O)O` (stereo not given), the activation is 23.7%.

As to `C[C@@H](c1ccccc1)N(C(N)=NC#N)c1cccc2ncccc12`, the activation was 2.33%.

As for `OC[C@H]1O[C@@H](OCCc2ccccc2)[C@H](O[C@@H]2OC[C@@H](O)[C@H](O)[C@H]2O)[C@@H](O)[C@@H]1O`, the activation was -11.5%.

In the case of `C=C1C(=O)O[C@@H]2/C=C(\CO)CC/C=C(/C=O)C[C@H](O)[C@@H]12`, the Potency is 26.9 µM (active).

On to `C/C=C(\C)C(=O)OC1CC2C(CC=C3CC(OC4CC(OC)C(OC5CC(OC)C(OC6CC(OC)C(OC7CC(OC)C(OC8CC(OC)C(OC9OC(CO)C(O)C(O)C9O)C(C)O8)C(C)O7)C(C)O6)C(C)O5)C(C)O4)CCC32C)C2(O)CCC(C(C)=O)C12C` (stereo not given), for which the activation is -13%.

For `CC(=O)OC/C(=C/C(=O)O)CC[C@@H]1C(C=O)=CC[C@@H]2C(C)(C)CCC[C@@]12C`, the activation was -32.8%.

On to `CC1(C)CCCC2(C)C1CC=C1C(=O)OC(O)C12O` (stereo not given), for which the activation is -6.11%.

Consider `CC1(C)CC[C@]2(C(=O)O[C@@H]3O[C@H](CO[C@@H]4O[C@H](CO)[C@@H](O)[C@H](O)[C@H]4O[C@@H]4O[C@H](CO)[C@H](O)[C@H](O)[C@H]4O)[C@@H](O)[C@H](O[C@@H]4O[C@H](CO)[C@@H](O)[C@H](O)[C@H]4O)[C@H]3O)CC[C@]3(C)C(=CCC4[C@@]5(C)CC[C@H](O[C@@H]6OC[C@@H](O)[C@H](O)[C@H]6O)[C@@](C)(C(=O)O)C5CC[C@]43C)[C@@H]2C1` (stereo not given in full), for which the activation was 1.53%.

As to `C=C1C[C@]23C[C@H]1CC[C@H]2[C@]1(C)CCC[C@@](C)(C(=O)O)[C@H]1[C@@H]3C(=O)O`, the activation is -8.04%.

`CC(=O)OC1C(O)CC2(C)C(CCC(C)C23Cc2c(O)cc(CO)c(C=O)c2O3)C1(C)C` (stereo not given): the activation is 6.87%.

With `C=C(CCO)C(=O)OCC1OCC(OC(=O)C(=C)CCO[C@@H]2O[C@H](CO)[C@@H](O)[C@H](O)[C@H]2O)C(O)C1O` (stereo not given in full), the activation was -8.4%.

As to `C=C1C[C@H](O)[C@@H](O)[C@@]2(C)C1[C@@H](O)[C@H]1OC(=O)C3[C@@H](C)[C@@H](O)[C@H](O)C2[C@]31C` (stereo not given in full), the activation is 0.763%.

As for `Cn1cc(C2=C(c3coc4ccccc34)C(=O)NC2=O)c2cc(Br)ccc21`, the activation was -23.2%.

For `COCC1OC(n2cnc3c(=O)[nH]cnc32)C(O)C1O` (stereo not given), the activation is 6.11%.

Consider `CC1CCC2(C(=O)OC3OC(CO)C(O)C(O)C3O)CCC3(C)C(=CCC4C5(C)CCC(O)C(C)(CO)C5CCC43C)C2C1(C)O` (stereo not given), for which the activation is -6.87%.

With `C=C(C)C1=C[C@@]2(C)C(=CC1=O)CC[C@@H](O)[C@@H]2C`, the activation is 22.1%.

On to `C=C(C)C(=O)O[C@H]1C[C@@](C)(OC(C)=O)[C@@]2(O)CC[C@@](C)(O)[C@H](OC(C)=O)[C@@]23OC(=O)C(COC)=C13`, for which the activation is -9.16%.

In the case of `C/C=C(\C)C(=O)O[C@H]1C=CC(=O)O[C@H]1/C=C/[C@H](O)[C@@H](C)O`, the Potency is 21.3 µM (active).

Regarding `CC1C2=CC(=O)OC2(O)CC2C1C(OC(=O)c1ccccc1)C(OC(=O)c1ccccc1)C1(O)C2(C)CCC(O)C1(C)C(=O)O` (stereo not given), the activation was 26.7%.

`COC1CC(=O)CCC(C)OC(=O)CC1O` (stereo not given): the activation is -6.87%.

For `CCC(C)C1NC(=O)C2C(C)CCN2C(=O)C(CC(O)CO)OC(=O)CCNC(=O)C(C)N(C)C(=O)C(C(C)C)N(C)C1=O` (stereo not given), the activation was -6.11%.

Turning to `C/C1=C\CCC2=C[C@@H](OC2=O)c2c(C)coc2C1`, the activation was 13.4%.

Turning to `C=C1C[C@@]23CCC4[C@@](C)(CCC[C@@]4(C)C(=O)OC)C2CC[C@@H]1C3` (stereo not given in full), the activation is -32.8%.

`COC1=CC(=O)C=C(C)C12Oc1c(Cl)c(OC)cc(OC)c1C2=O` (stereo not given): the activation was 1.53%.

Take `Cc1occc(=O)c1O[C@@H]1O[C@H](COC(=O)CC(C)(O)CC(=O)O)[C@@H](O)[C@H](O)[C@H]1O` (stereo not given in full): the activation is -11.6%.

For the compound `C=C1CC[C@@]2(OC1)O[C@H]1CC3[C@@H]4CC=C5C[C@@H](O)C[C@@H](O[C@@H]6OC[C@H](O)[C@H](O)[C@H]6O[C@@H]6O[C@@H](C)[C@H](O)[C@@H](O)[C@H]6O)[C@]5(C)C4CC[C@]3(C)[C@H]1[C@@H]2C` (stereo not given in full), the activation is -26%.

On to `COc1cc(O)c([C@@H](CC(=O)N2CC(C)CC(C)C2)c2ccc3c(c2)OCO3)c(OC)c1` (stereo not given in full), for which the activation was 28.3%.

Turning to `COc1ccc(S(=O)(=O)n2cnc3cc(C)c(C)cc32)cc1`, the activation was -3.67%.

As for `CC(=O)N1CCN(Cc2ccc([C@H](C)Nc3nccc(N4C(=O)OC[C@@H]4C(C)C)n3)cc2)CC1`, the activation is -16.1%.

Regarding `O=C(O)c1ccc(NC(=O)[C@H](CC2CCCC2)n2cnc(C(F)(F)F)c2)nc1`, the activation is -23.2%.

For the compound `Cc1cc(O)c(C(C)C)cc1O[C@@H]1O[C@H](CO)[C@@H](O)[C@H](O)[C@H]1O`, the activation is -17.6%.

For `CC1(C)CC=C(c2cnc3ccccc3c2)c2cc(C(=O)Nc3ccc(C(=O)O)cc3)ccc21`, the activation was 3.34%.

As to `Cc1cc(N2CCCCC2)nc2ccccc12`, the activation was 13.7%.

Turning to `OCC1=CC[C@@H]2C=CO[C@@H](O[C@@H]3O[C@H](CO)[C@@H](O)[C@H](O)[C@H]3O)[C@H]12`, the activation is -9.92%.

Consider `CC(=O)c1cc2c(cc1O)OC(C)(C)C=C2`, for which the activation is 14.3%.

(Values after PubChem BioAssay (NCATS).)
